Results from PubChem BioAssay.
This is one part of the list. Activity calls are given as the source filed them. Cut-off read from the data, not from the text of the source, unless noted: active = activity above about 50%; inactive = the rest.

biological target: Prothrombin (Bos taurus) (UniProt P00735); test: thrombin cleavage blockers, FP readout – biochemical, fluorescence polarization, single concentration, counter-screen for CSN deneddylation inhibitor project, confirmation (AID 720656;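 active = inhibition at or above a set limit, with a fluorescence interference ratio between 0.5 and a set maximum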); conditions: bovine thrombin cleavage of Ub4-pepOG, at 16.6 µM, stronger effect = higher value
Sequence (P00735 whole entry, looked up): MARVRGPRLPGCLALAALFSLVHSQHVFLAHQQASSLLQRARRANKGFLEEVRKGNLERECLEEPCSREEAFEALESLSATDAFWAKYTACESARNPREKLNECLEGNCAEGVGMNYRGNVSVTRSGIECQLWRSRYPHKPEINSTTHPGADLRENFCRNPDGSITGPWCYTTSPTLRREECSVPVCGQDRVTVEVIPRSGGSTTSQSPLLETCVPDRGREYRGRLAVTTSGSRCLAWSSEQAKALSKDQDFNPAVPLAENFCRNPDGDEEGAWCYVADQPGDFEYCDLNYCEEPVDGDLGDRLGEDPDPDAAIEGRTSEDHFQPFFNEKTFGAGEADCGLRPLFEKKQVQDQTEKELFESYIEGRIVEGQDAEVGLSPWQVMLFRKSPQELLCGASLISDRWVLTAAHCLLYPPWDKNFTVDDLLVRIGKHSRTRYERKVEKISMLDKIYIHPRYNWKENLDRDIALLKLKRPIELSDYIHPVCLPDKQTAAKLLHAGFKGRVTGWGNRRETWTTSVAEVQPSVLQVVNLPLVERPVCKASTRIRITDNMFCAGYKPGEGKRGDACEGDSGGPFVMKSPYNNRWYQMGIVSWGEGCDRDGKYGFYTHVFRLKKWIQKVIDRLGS

Row | Compound | inhibition
1 | CC[n+]1cc(C)ccc1/C=C/c1ccc(N(C)C)cc1 | 63.1% (active)
2 | CCN1/C(=C\c2ccc3ccccc3[n+]2CC)Sc2cc(C)ccc21 | 43.3% (inactive)
3 | Cn1ccc(=Nc2ccc(NC(=O)c3ccc(N=c4ccn(C)c5ccc([N+](=O)[O-])cc45)cc3)cc2)cc1 | -10.3% (inactive)
4 | COc1cccc(/C=N/NC(=O)c2[nH]nc3c2CCc2ccccc2-3)c1O | 30.2% (active)

biological target: PEG-3 (UniProt Q6IN02); test: inhibition of PEG-3 promoter-driven reporter – cell-based, HeLa, luciferase, CREF/GAPDH counter-screen panel, dose response (AID 624167); conditions: CREF/GAPDH counter-screens; HeLa PEG-Prom luciferase reporter, overnight, run 1, dose range 1, at 100 µM (top of the series) unless noted
Sequence (Q6IN02 whole entry, looked up): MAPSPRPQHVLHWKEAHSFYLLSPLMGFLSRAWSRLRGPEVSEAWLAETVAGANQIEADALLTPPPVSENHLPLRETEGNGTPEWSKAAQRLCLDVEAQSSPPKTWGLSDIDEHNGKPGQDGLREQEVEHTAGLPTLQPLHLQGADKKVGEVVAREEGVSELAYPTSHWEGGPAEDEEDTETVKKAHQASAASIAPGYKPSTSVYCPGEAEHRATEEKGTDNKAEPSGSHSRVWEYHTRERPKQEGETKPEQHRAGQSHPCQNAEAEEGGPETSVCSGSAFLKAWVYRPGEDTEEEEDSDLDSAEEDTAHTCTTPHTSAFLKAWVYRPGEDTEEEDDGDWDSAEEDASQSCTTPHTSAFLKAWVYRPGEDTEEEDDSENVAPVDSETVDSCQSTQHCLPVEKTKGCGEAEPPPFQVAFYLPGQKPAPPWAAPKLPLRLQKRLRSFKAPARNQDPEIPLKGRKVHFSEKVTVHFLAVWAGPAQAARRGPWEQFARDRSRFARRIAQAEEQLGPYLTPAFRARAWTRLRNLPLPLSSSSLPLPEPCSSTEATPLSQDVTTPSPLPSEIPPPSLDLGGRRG

Row | Compound | inhibition
5 | COc1ccc(Nc2ncnc3ccc(Br)cc23)c(OC)c1 | 88.3%
6 | OCCCNc1nccc(-c2cc(Nc3cccc(Cl)c3)ncn2)n1 | 94%
7 | CC(C)(C)c1ccc(Oc2ccc(N)cc2)cc1 | 99.3%

biological target: PEG-3 (UniProt Q6IN02); test: as above; conditions: CREF/GAPDH counter-screens; HeLa PEG-Prom luciferase reporter, overnight, run 2, dose range 1, at 100 µM (top of the series) unless noted

Row | Compound | inhibition
8 | COc1ccc(Nc2ncnc3ccc(Br)cc23)c(OC)c1 | 91.8%
9 | OCCCNc1nccc(-c2cc(Nc3cccc(Cl)c3)ncn2)n1 | 97.4%
10 | CC(C)(C)c1ccc(Oc2ccc(N)cc2)cc1 | 99.2%

tested on: Rat fibroblasts (CREF); test: as above; conditions: CREF/GAPDH counter-screens; run 1, dose range 1, at 100 µM (top of the series)

Row | Compound | inhibition
11 | COc1ccc(Nc2ncnc3ccc(Br)cc23)c(OC)c1 | 44.4%
12 | OCCCNc1nccc(-c2cc(Nc3cccc(Cl)c3)ncn2)n1 | 14.7%
13 | CC(C)(C)c1ccc(Oc2ccc(N)cc2)cc1 | 60.1%

tested on: Rat fibroblasts (CREF); test: as above; conditions: CREF/GAPDH counter-screens; run 2, dose range 1, at 100 µM (top of the series)

Row | Compound | inhibition
14 | COc1ccc(Nc2ncnc3ccc(Br)cc23)c(OC)c1 | 38.7%
15 | OCCCNc1nccc(-c2cc(Nc3cccc(Cl)c3)ncn2)n1 | 62.3%
16 | CC(C)(C)c1ccc(Oc2ccc(N)cc2)cc1 | 83.1%

biological target: Tumor necrosis factor receptor superfamily member 10B (Homo sapiens) (UniProt O14763); test: viability loss of caspase-8 NB7 cells with TRAIL – with/without TRAIL, luminescence panel, confirmation (AID 651596); conditions: NB7 neuroblastoma + caspase-8, TRAIL sensitization, NB7 Caspase-8, with TRAIL, mean of runs, at 10 µM, stronger effect = higher value
Sequence (O14763 whole entry, looked up): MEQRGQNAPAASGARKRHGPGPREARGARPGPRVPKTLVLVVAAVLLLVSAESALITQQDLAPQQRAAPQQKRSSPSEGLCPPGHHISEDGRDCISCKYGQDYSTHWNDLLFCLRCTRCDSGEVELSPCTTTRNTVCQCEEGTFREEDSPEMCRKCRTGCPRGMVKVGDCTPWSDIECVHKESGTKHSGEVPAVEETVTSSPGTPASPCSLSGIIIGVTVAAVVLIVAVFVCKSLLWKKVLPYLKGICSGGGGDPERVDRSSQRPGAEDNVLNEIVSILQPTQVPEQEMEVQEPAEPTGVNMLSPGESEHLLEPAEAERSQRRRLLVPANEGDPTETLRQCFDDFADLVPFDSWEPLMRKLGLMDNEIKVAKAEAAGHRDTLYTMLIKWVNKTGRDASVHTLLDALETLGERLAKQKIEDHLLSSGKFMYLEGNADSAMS

Row | Compound | activity
17 | c1ccc2[nH]c(-c3nc4ccccc4[nH]3)nc2c1 | 80.2%
18 | COC(=O)Cc1[nH]n(-c2nc3ccccc3s2)c(=O)c1C(C)=Nc1ccc(OC)cc1 | 47%
19 | NC(N)=N/N=C/c1ccc(OCc2ccc(Cl)cc2Cl)cc1 | 58.8%
20 | CC1(C)CC(N2CCN(C(c3ccccc3)c3ccccc3)CC2)=CC(=[N+]2CCCCC2)C1 | 74.7%
21 | NC(=O)c1c(NC(=O)c2ccccc2)sc2c1CCCC2 | 51.6%
22 | O=C(Nc1nc2ccccc2s1)c1ccc2c(c1)OCO2 | 78.8%
23 | Cc1cccc(/C(N)=N/OC(=O)c2ccccc2Cl)c1 | 77.6%

tested on: not listed separately; test: as above; conditions: NB7 neuroblastoma + caspase-8, without TRAIL, NB7 Caspase-8, without TRAIL, mean of runs, at 10 µM

Row | Compound | activity
24 | c1ccc2[nH]c(-c3nc4ccccc4[nH]3)nc2c1 | 77.8%
25 | COC(=O)Cc1[nH]n(-c2nc3ccccc3s2)c(=O)c1C(C)=Nc1ccc(OC)cc1 | 40.9%
26 | NC(N)=N/N=C/c1ccc(OCc2ccc(Cl)cc2Cl)cc1 | 95.5%
27 | CC1(C)CC(N2CCN(C(c3ccccc3)c3ccccc3)CC2)=CC(=[N+]2CCCCC2)C1 | 56.2%
28 | NC(=O)c1c(NC(=O)c2ccccc2)sc2c1CCCC2 | 58%
29 | O=C(Nc1nc2ccccc2s1)c1ccc2c(c1)OCO2 | 76.8%
30 | Cc1cccc(/C(N)=N/OC(=O)c2ccccc2Cl)c1 | 84.8%
